The results in this text go back to PubChem BioAssay (NCI).

Some test systems named below: SR leukemia; RPMI-8226 leukemia; OVCAR-8 ovarian; OVCAR-5 ovarian; OVCAR-4 ovarian; SK-OV-3 ovarian; IGROV1 ovarian; OVCAR-3 ovarian; HS 578T breast; NCI/ADR-RES ovarian; T-47D breast; BT-549 breast; MDA-MB-435 melanoma; SW-620 colon; MCF7 breast; HCT-116 colon; HCC-2998 colon; KM12 colon; MDA-MB-468 breast.
Common to all, as to assay: NCI-60 one-dose screen, 48 h (100 = growth as untreated, 0 = no growth, -100 = all killed)
Conditions in all cases: 10 µM unless noted

Molecules are shown by their SMILES. About 83,000 compounds went through this panel and 20% of them were active in at least one assay; those are over-represented in the sample as a whole.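 Interpretation: 100, growth as untreated; towards 0, rising growth inhibition; 0, no net growth; 0 to -100, cell death. Compounds scoring below 10 were considered active.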 A number with no mark means an inactive call. Activity calls are given as the source filed them.

With `Cc1nn(-c2ccccc2)c2nc(C)n(CC(=O)N/N=C/c3ccccc3O)c(=O)c12`, the growth was 54.7% with SR leukemia; 29.1% in the assay with RPMI-8226 leukemia; 22% with OVCAR-8 ovarian; 46.6% in the assay on OVCAR-5 ovarian; 31.2% in the assay with OVCAR-4 ovarian; 25% in the assay with SK-OV-3 ovarian. For the same compound, the growth is 24.2% with IGROV1 ovarian; 51.3% with OVCAR-3 ovarian; 55.4% with HS 578T breast; 16.7% in the assay on NCI/ADR-RES ovarian; 16.1% in the assay on T-47D breast; 37.2% with BT-549 breast. Besides, the growth with MDA-MB-435 melanoma was 34.7%; in the assay with SW-620 colon, 18.9%; in the assay on MCF7 breast, 7.8% (active); with HCT-116 colon, 24.6%; with HCC-2998 colon, 27.4%; in the assay with KM12 colon, 31%. In addition, the growth in the assay on MDA-MB-468 breast is -23.3% (active).

As for `Cn1ncc2c(N)nc(Oc3ccccc3-c3ccccc3)nc21`, the growth with SR leukemia is -4.14% (active); with RPMI-8226 leukemia it was 19.4%; with OVCAR-8 ovarian, 36.2%; in the assay on OVCAR-5 ovarian it was 66.8%; in the assay on OVCAR-4 ovarian, 58.3%; in the assay on SK-OV-3 ovarian, 110%. The growth in the assay on IGROV1 ovarian is 38.6%; in the assay with OVCAR-3 ovarian, 27.9%; in the assay on HS 578T breast it was 40.9%; in the assay with NCI/ADR-RES ovarian, -9.01% (active); with T-47D breast it was 31.9%; in the assay with BT-549 breast, -1.44% (active). In addition, the growth is -38.2% (active) in the assay with MDA-MB-435 melanoma; 25.2% in the assay with SW-620 colon; 9.1% (active) in the assay with MCF7 breast; 15.6% in the assay with HCT-116 colon; 62.2% in the assay on HCC-2998 colon; 24% in the assay on KM12 colon. The growth in the assay on MDA-MB-468 breast is -24.1% (active).

`c1n[nH]cc1-c1nc2ccc3[nH]ncc3c2c2c1CC1(CCOCC1)CC2`: the growth is 2.94% (active) with SR leukemia; 49.8% in the assay with RPMI-8226 leukemia; 35.4% in the assay with OVCAR-8 ovarian; 87.7% in the assay on OVCAR-5 ovarian; 70.2% with OVCAR-4 ovarian; -0.483% (active) in the assay on SK-OV-3 ovarian. For the same compound, the growth in the assay on IGROV1 ovarian was 61.2%; in the assay with OVCAR-3 ovarian, 52.5%; in the assay on HS 578T breast, 5.29% (active); in the assay on NCI/ADR-RES ovarian, 96.5%; in the assay with T-47D breast it was 13.5%; with BT-549 breast, 10.9%. Besides, the growth was 29.3% in the assay with MDA-MB-435 melanoma; 17.9% with SW-620 colon; 31.8% with MCF7 breast; 11.1% in the assay with HCT-116 colon; 41.1% in the assay on HCC-2998 colon; 47.3% with KM12 colon. The growth in the assay with MDA-MB-468 breast was 5.4% (active).

In the case of `Cc1cccc(NCC(=O)N2CCN(c3ncnc4c3cnn4-c3ccccc3)CC2)c1`, the growth with SR leukemia was 22.7%; in the assay on RPMI-8226 leukemia, 75.7%; with OVCAR-8 ovarian, 65.2%; with OVCAR-5 ovarian it was 83.8%; in the assay with OVCAR-4 ovarian, 51.6%; with SK-OV-3 ovarian, 67.1%. The growth is 59.4% in the assay with IGROV1 ovarian; 94% with OVCAR-3 ovarian; 60.4% in the assay with HS 578T breast; 60.6% in the assay with NCI/ADR-RES ovarian; 33.6% with T-47D breast; 76.9% with BT-549 breast. For the same compound, the growth in the assay on MDA-MB-435 melanoma was 59%; with SW-620 colon, 81.5%; in the assay with MCF7 breast, 45.6%; in the assay with HCT-116 colon, 58.7%; in the assay on HCC-2998 colon, 86.4%; with KM12 colon, 40.6%. Besides, the growth with MDA-MB-468 breast is 35.8%.

`COc1ccc(C(=O)NNC(=O)CSc2nc3sc4c(c3c(=O)n2-c2ccc(Cl)cc2)CCCC4)cc1`: the growth with SR leukemia was 48.2%; with RPMI-8226 leukemia, 79%; with OVCAR-8 ovarian it was 24.3%; in the assay on OVCAR-5 ovarian it was 78.9%; in the assay with OVCAR-4 ovarian it was 78.6%; in the assay on SK-OV-3 ovarian, 70.4%. Also, the growth in the assay on IGROV1 ovarian was 89.2%; in the assay with OVCAR-3 ovarian it was 106%; in the assay with HS 578T breast, 60.4%; with NCI/ADR-RES ovarian, 56.9%; in the assay on T-47D breast, 72.5%; in the assay with BT-549 breast, 34.5%. The growth in the assay with MDA-MB-435 melanoma was 93.4%; in the assay with SW-620 colon it was 88%; in the assay with MCF7 breast, 63.5%; in the assay on HCT-116 colon, 72.7%; in the assay on HCC-2998 colon, 111%; in the assay with KM12 colon, 98%. Moreover, the growth with MDA-MB-468 breast was 88.3%.

Consider `O=C1Nc2ccccc2/C1=C\c1ccc(OCC(=O)c2ccc(Br)cc2)cc1`, for which the growth was 36.3% in the assay with SR leukemia; 49.2% with RPMI-8226 leukemia; 69.6% in the assay with OVCAR-8 ovarian; 93.2% with OVCAR-5 ovarian; 58.2% with OVCAR-4 ovarian; 101% in the assay on SK-OV-3 ovarian. The growth with IGROV1 ovarian is 78.3%; with OVCAR-3 ovarian, 77.5%; in the assay with HS 578T breast, 84.5%; in the assay on NCI/ADR-RES ovarian it was 47.8%; in the assay with T-47D breast, 46.9%; in the assay on BT-549 breast, 56.6%. For the same compound, the growth is 70.5% in the assay with MDA-MB-435 melanoma; 78.1% with SW-620 colon; 27.4% with MCF7 breast; 55.4% in the assay with HCT-116 colon; 85.1% with HCC-2998 colon; 77.3% in the assay with KM12 colon. Besides, the growth in the assay on MDA-MB-468 breast is 52.4%.

For the compound `N#CC1=C(c2cccs2)Nc2c(c(-c3ccccc3)nn2-c2ccccc2)C12C(=O)Nc1ccc(Br)cc12` (configuration not stated), the growth with SR leukemia was -1.14% (active); in the assay on RPMI-8226 leukemia, 2.85% (active); with OVCAR-8 ovarian it was -14.6% (active); in the assay on OVCAR-5 ovarian, -60.4% (active); in the assay on OVCAR-4 ovarian, 0.653% (active); in the assay on SK-OV-3 ovarian, -0.147% (active). Further, the growth in the assay on IGROV1 ovarian was -7.57% (active); in the assay on OVCAR-3 ovarian it was -25.7% (active); with HS 578T breast it was -7.18% (active); in the assay on NCI/ADR-RES ovarian, 10.5%; in the assay with T-47D breast, 1.8% (active); with BT-549 breast, -68.4% (active). In addition, the growth was -40.1% (active) in the assay with MDA-MB-435 melanoma; -24.6% (active) in the assay with SW-620 colon; 7.23% (active) with MCF7 breast; -52.8% (active) with HCT-116 colon; 6.28% (active) in the assay with HCC-2998 colon; -12.2% (active) in the assay with KM12 colon. Moreover, in the assay on MDA-MB-468 breast, the growth is -31.9% (active).

With `Clc1ccccc1Nc1nnc(-c2c[nH]c3ccccc23)o1`, the growth is 15.7% with SR leukemia; 4.23% (active) in the assay with RPMI-8226 leukemia; 13.4% with OVCAR-8 ovarian; 29.8% in the assay on OVCAR-5 ovarian; 73.2% in the assay with OVCAR-4 ovarian; 22.1% in the assay with SK-OV-3 ovarian. The growth in the assay on IGROV1 ovarian was 19.4%; in the assay on OVCAR-3 ovarian, 9.25% (active); in the assay with HS 578T breast, 18.2%; in the assay with NCI/ADR-RES ovarian, -18.8% (active); in the assay with T-47D breast, 27.3%; with BT-549 breast, 25.1%. Also, the growth with MDA-MB-435 melanoma is -44.2% (active); in the assay on SW-620 colon it was 29%; in the assay with MCF7 breast it was 14.9%; in the assay on HCT-116 colon, 8.25% (active); with HCC-2998 colon, 6.55% (active); in the assay with KM12 colon, 15%. In addition, in the assay on MDA-MB-468 breast, the growth is -22.5% (active).
